Our source for the growth inhibition values is PubChem BioAssay (NCI).

The nature of test [1]: NCI Yeast Anticancer Drug Screen. Data for the rad50 strain (AID 155).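 Note: 0% = growth of vehicle-only cultures of the same strain.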 The note with it: S. cerevisiae rad50 strain growth inhibition, stronger effect = higher value. Summed up:
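Genetically altered yeast (DNA repair pathway); compound treatment; growth inhibition vs vehicle ctrl.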

The nature of test [2]: NCI Yeast Anticancer Drug Screen. Data for the mec2-1 strain (AID 157). The note with it: S. cerevisiae mec2-1 strain, stronger effect = higher value. Summed up:
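Cells of the genetically defined mec2-1 yeast strain are incubated with test compound. Inhibition of growth is calculated against vehicle-treated controls.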

The nature of test [3]: NCI Yeast Anticancer Drug Screen. Data for the sgs1 mgt1 strain (AID 161).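 Note: 0% = growth of cultures given vehicle only.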 As to conditions: S. cerevisiae sgs1 mgt1 strain, stronger effect = higher value. Summed up: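 Test agents were incubated with a DNA-repair-mutant yeast strain. Growth was then read and compared against vehicle-treated controls.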
Test [4] can be described thus: NCI Yeast Anticancer Drug Screen. Data for the cln2 rad14 strain (AID 165).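 Note: 0% = growth equal to vehicle treated cultures.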 As to conditions: S. cerevisiae cln2 rad14 strain, stronger effect = higher value. Summed up: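 The screen exposed genetically defined yeast (cln2 rad14) to test compounds and scored growth inhibition relative to vehicle-treated controls.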
Test [5] can be described thus: NCI Yeast Anticancer Drug Screen. Data for the bub3 strain (AID 167). The note with it: S. cerevisiae bub3 mutant strain, stronger effect = higher value. In short, it runs like this: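 Yeast carrying a defined mutation is treated with each compound, and growth is compared with that of vehicle-exposed cells to give inhibition.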
The nature of test [6]: NCI Yeast Anticancer Drug Screen. Data for the mlh1 rad18 strain (AID 175). The note with it: S. cerevisiae mlh1 rad18 strain growth inhibition, stronger effect = higher value. Summed up: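 Compound-treated yeast growth, normalised to vehicle controls. Strain bears defined DNA repair mutations.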
[7] abbreviates: at 5.0 µM (retest, dose inferred, filed as 0.5).
The mark [8] stands for this setting: at 50.0 µM (retest, dose inferred, filed as 5.0).

The panel holds about 79,000 compounds, 15% with a hit somewhere; the sample as a whole holds those more often. A number with no mark means an inactive call. Activity calls are given as the source filed them. Cut-off read from the data, not from the text of the source: active = growth inhibition above about 70%; inactive = the rest.

`CCNC(=S)N/N=C(/C)c1cccc(/C(C)=N\NC(=S)NCC)n1`: the growth inhibition in test [1] (setting [7]) is 1%; in test [1] (setting [8]), 12%; in test [1] (at 50.0 µM), 57.5%; in test [2] (setting [7]), 10%; in test [2] (setting [8]), 10%; in test [2] (at 50.0 µM) it was 38.4%. The growth inhibition in test [3] (setting [7]) is 13%; in test [3] (setting [8]), 24%; in test [3] (at 50.0 µM), 63.7%; in test [4] (setting [7]), 8%; in test [4] (setting [8]), 6%; in test [4] (at 50.0 µM), 19.1%. Besides, the growth inhibition in test [5] (setting [7]) is 18%; in test [5] (setting [8]), 38%; in test [5] (at 50.0 µM), 54.2%; in test [6] (setting [7]), 12%; in test [6] (setting [8]), 22%; in test [6] (at 50.0 µM) it was 37.7%.

For `CSC(=S)n1nc(-c2ccccc2)c(N=Nc2ccccc2[N+](=O)[O-])c1C`, the growth inhibition in test [1] (setting [7]) is -1%; in test [1] (setting [8]), 92% (active); in test [1] (at 50.0 µM), 97% (active); in test [2] (setting [7]), -4%; in test [2] (setting [8]), 96% (active); in test [2] (at 50.0 µM) it was 96.2% (active). In addition, the growth inhibition in test [3] (setting [7]) was 5%; in test [3] (setting [8]), 96% (active); in test [3] (at 50.0 µM), 97% (active); in test [4] (setting [7]) it was -12%; in test [4] (setting [8]), 94% (active); in test [4] (at 50.0 µM), 92% (active). Further, the growth inhibition in test [5] (setting [7]) is 0%; in test [5] (setting [8]), 95% (active); in test [5] (at 50.0 µM), 94.3% (active); in test [6] (setting [7]), -1%; in test [6] (setting [8]), 93% (active); in test [6] (at 50.0 µM) it was 98% (active).

Turning to `CCOC(=O)c1[nH]cc(C)c1-c1ccc2c(-c3ccccc3)nc3ccccc3n12`, the growth inhibition in test [1] (setting [7]) is 5%; in test [1] (setting [8]), 65%; in test [1] (at 50.0 µM), 44.8%; in test [2] (setting [7]), 7%; in test [2] (setting [8]) it was 61%; in test [2] (at 50.0 µM), 64.2%. Besides, the growth inhibition in test [3] (setting [7]) was 3%; in test [3] (setting [8]) it was 70% (active); in test [3] (at 50.0 µM), 60.4%; in test [4] (setting [7]), 12%; in test [4] (setting [8]), 81% (active); in test [4] (at 50.0 µM), 38.8%. Also, the growth inhibition is 9% in test [5] (setting [7]); 79% (active) in test [5] (setting [8]); 40.6% in test [5] (at 50.0 µM); 12% in test [6] (setting [7]); 73% (active) in test [6] (setting [8]); 69% in test [6] (at 50.0 µM).

Regarding `COCC(O)Cn1cc([N+](=O)[O-])nc1C` (configuration not stated), the growth inhibition in test [1] (setting [7]) was 4%; in test [1] (setting [8]) it was -1%; in test [1] (at 50.0 µM), 2.7%; in test [2] (setting [7]), 1%; in test [2] (setting [8]) it was -3%; in test [2] (at 50.0 µM), -5.25%. Further, the growth inhibition was -1% in test [3] (setting [7]); 2% in test [3] (setting [8]); -4.8% in test [3] (at 50.0 µM); 0% in test [4] (setting [7]); -2% in test [4] (setting [8]); 9.45% in test [4] (at 50.0 µM). Besides, the growth inhibition in test [5] (setting [7]) was -4%; in test [5] (setting [8]) it was -4%; in test [5] (at 50.0 µM) it was 19.2%; in test [6] (setting [7]), 6%; in test [6] (setting [8]), 4%; in test [6] (at 50.0 µM) it was 9.4%.

Regarding `O=C(CC(c1ccccc1)c1ccccc1)NCCCCN1CCCCCCC1`, the growth inhibition in test [1] (setting [7]) was 27%; in test [1] (setting [8]) it was 89% (active); in test [1] (at 50.0 µM) it was 12%; in test [2] (setting [7]), 19%; in test [2] (setting [8]), 96% (active); in test [2] (at 50.0 µM) it was -9%. Besides, the growth inhibition was 25% in test [3] (setting [7]); 94% (active) in test [3] (setting [8]); 22.9% in test [3] (at 50.0 µM); 2% in test [4] (setting [7]); 90% (active) in test [4] (setting [8]); 89.7% (active) in test [4] (at 50.0 µM). In addition, the growth inhibition in test [5] (setting [7]) is 5%; in test [5] (setting [8]), 93% (active); in test [5] (at 50.0 µM), 26.4%; in test [6] (setting [7]) it was 16%; in test [6] (setting [8]), 93% (active); in test [6] (at 50.0 µM), 19.4%.

With `c1cc[c]([Ge]([O]c2cccc3cccnc23)([c]2ccccc2)[c]2ccccc2)cc1`, the growth inhibition in test [1] (setting [7]) was 10%; in test [1] (setting [8]), 10%; in test [1] (at 50.0 µM), 73% (active); in test [2] (setting [7]), 7%; in test [2] (setting [8]), 7%; in test [2] (at 50.0 µM), 67%. Also, the growth inhibition is -3% in test [3] (setting [7]); -3% in test [3] (setting [8]); 67.5% in test [3] (at 50.0 µM); 6% in test [4] (setting [7]); 6% in test [4] (setting [8]); 45.5% in test [4] (at 50.0 µM). The growth inhibition in test [5] (setting [7]) was 7%; in test [5] (setting [8]) it was 7%; in test [5] (at 50.0 µM), 72.2% (active); in test [6] (setting [7]), 10%; in test [6] (setting [8]) it was 10%; in test [6] (at 50.0 µM), 74% (active).

Regarding `CC1CCC(NCCOC(=O)c2ccc([N+](=O)[O-])cc2)CC1` (configuration not stated), the growth inhibition in test [1] (setting [7]) was 2%; in test [1] (setting [8]) it was 23%; in test [1] (at 50.0 µM), 70.8% (active); in test [2] (setting [7]), 1%; in test [2] (setting [8]), 18%; in test [2] (at 50.0 µM), -2.9%. Moreover, the growth inhibition is 1% in test [3] (setting [7]); 24% in test [3] (setting [8]); 54.5% in test [3] (at 50.0 µM); -75% in test [4] (setting [7]); 41% in test [4] (setting [8]); 31.9% in test [4] (at 50.0 µM). For the same molecule, the growth inhibition was -8% in test [5] (setting [7]); -71% in test [5] (setting [8]); 17.6% in test [5] (at 50.0 µM); -3% in test [6] (setting [7]); 6% in test [6] (setting [8]); 42.9% in test [6] (at 50.0 µM).

With `CC(=O)OC1CCC2(C)C(C1)C(OC(C)=O)CC1C3CCC(c4cccc(=O)o4)C3(C)CCC12` (configuration not stated), the growth inhibition is 2% in test [1] (setting [7]); 64% in test [1] (setting [8]); 85.1% (active) in test [1] (at 50.0 µM); 11% in test [2] (setting [7]); 84% (active) in test [2] (setting [8]); 86.7% (active) in test [2] (at 50.0 µM). The growth inhibition was 17% in test [3] (setting [7]); 72% (active) in test [3] (setting [8]); 84.8% (active) in test [3] (at 50.0 µM); 5% in test [4] (setting [7]); 76% (active) in test [4] (setting [8]); 84.9% (active) in test [4] (at 50.0 µM). The growth inhibition in test [5] (setting [7]) was -2%; in test [5] (setting [8]), 79% (active); in test [5] (at 50.0 µM), 81.2% (active); in test [6] (setting [7]) it was -6%; in test [6] (setting [8]) it was 66%; in test [6] (at 50.0 µM), 85% (active).

`COc1ccc(NC(=O)Nc2ccc(Cl)cc2)nn1`: the growth inhibition in test [1] (setting [7]) was -1%; in test [1] (setting [8]), 4%; in test [1] (at 50.0 µM), -10%; in test [2] (setting [7]) it was -4%; in test [2] (setting [8]), -3%; in test [2] (at 50.0 µM), 20.4%. In addition, the growth inhibition in test [3] (setting [7]) is -3%; in test [3] (setting [8]) it was 3%; in test [3] (at 50.0 µM) it was 1.3%; in test [4] (setting [7]) it was -14%; in test [4] (setting [8]) it was -8%; in test [4] (at 50.0 µM) it was 33.8%. In addition, the growth inhibition was -9% in test [5] (setting [7]); -7% in test [5] (setting [8]); -8.05% in test [5] (at 50.0 µM); -7% in test [6] (setting [7]); 3% in test [6] (setting [8]); -3.9% in test [6] (at 50.0 µM).
